Compound activity from PubChem BioAssay.
GLP1R cytotox = qHTS of GLP-1 Receptor Inverse Agonists: Cytotox Screen; HEK293 cAMP-luciferase reporter cells, luminescence, 24 h; Potency, µM (top dose mostly 38.3 µM), inactives show top-dose activity change, negative = inhibition, most hits filed as inhibitors; 410,000 compounds, 0.13% hits;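 note: loss of luciferase light is scored as toxicity; potency is the fitted concentration of half-maximal effect; % is set by controls: 0 for no effect and ±100 for the full control effect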
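Step one: seed cells (200 cells/uL, DMEM with 10% Nu serum, 1% pen-strep). Step two: 12-hour incubation at 37 deg C. Step three: pin 23 nL compound, incubate 24 hr. Step four: add luciferase reagent, read luminescence 12 min later.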
uPA surface inh = qHTS for Inhibitors of Cell Surface uPA Generation | 330,000 compounds, 0.31% hits | Potency, µM (titrated, usually from 38.3 µM), for the others: at the highest dose activity change, negative = inhibition, usual class: inhibitors | cell surface uPA generation assay, qHTS; active = well fitted inhibition curve with a large enough effect; inconclusive = small, poorly fitted or top-dose-only effect; inactive = no such curve, though single readings can be large or run the other way; tested in mouse RAW 264.7 cells; note: potency is the fitted concentration of half-maximal effect; % is set by controls: 0 for no effect and ±100 for the full control effect; nearly all actives have a fitted effect of over 55% in size
GLP-1R agonist = qHTS of GLP-1 Receptor Agonists; HEK293 GLP-1R CRE-luciferase, luminescence, 4-6 h; cells express a hypersensitive GLP-1R form; Potency, µM (doses to about 45.6 µM), inactives show top-dose activation, usual class: activators; 380,000 compounds, 0.007% hits; AID 624172, 2012; note: potency is the fitted concentration of half-maximal effect; % of control where 0% means no effect
Target sequence (P43220 whole entry, looked up): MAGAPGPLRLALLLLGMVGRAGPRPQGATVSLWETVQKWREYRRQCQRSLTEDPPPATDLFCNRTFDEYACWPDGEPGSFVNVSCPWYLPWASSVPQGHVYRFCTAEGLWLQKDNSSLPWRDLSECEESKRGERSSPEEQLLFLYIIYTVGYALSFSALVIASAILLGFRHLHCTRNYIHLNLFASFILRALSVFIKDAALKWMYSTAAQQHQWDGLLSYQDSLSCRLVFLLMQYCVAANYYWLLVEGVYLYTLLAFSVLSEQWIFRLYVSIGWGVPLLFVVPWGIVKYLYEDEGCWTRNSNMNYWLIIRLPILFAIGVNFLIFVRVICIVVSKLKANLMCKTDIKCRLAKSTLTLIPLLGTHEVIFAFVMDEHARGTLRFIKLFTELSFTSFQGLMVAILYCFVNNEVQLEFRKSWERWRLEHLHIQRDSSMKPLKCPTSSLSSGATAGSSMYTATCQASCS
GLP1R inv ag = qHTS of GLP-1 Receptor Inverse Agonists (Inhibition Mode) | 410,000 compounds, 1.6% hits | HEK293 GLP-1R CRE-luciferase, luminescence, 24 h; GLP-1R form is constitutively active | AID 624417, 2012 | Potency, µM (titrated, usually from 38.3 µM), inactives show at the top dose activity change, negative = inhibition, usual class: inhibitors; note: potency is the fitted concentration of half-maximal effect; % is set by controls: 0 for no effect and ±100 for the full control effect; nearly all actives have a fitted effect of over 55% in size
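Using stably transfected HEK293 (constitutively active GLP-1R, cAMP-luciferase reporter), compounds were incubated 24 hr and luciferase measured by luminescence.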
Mm-Cpn inhibitor = Inhibitors of TCP-1 ring complex (TRiC) of Methanococcus maripaludis (MmCpn): qHTS. 330,000 compounds, 0.031% hits. Potency, µM (top dose mostly 76.9 µM), without a hit: at the highest dose activity, negative = inhibition, most hits filed as inhibitors. purified Mm-Cpn ATPase, ADP Transcreener TR-FRET. Chaperonin Mm-Cpn (Methanococcus maripaludis); note: potency is the fitted concentration of half-maximal effect; % is set by controls: 0 for no effect and ±100 for the full control effect; nearly all actives have a fitted effect of over 80% in size
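Measured: ADP formation by purified Mm-CPN. Conditions: 25 nM protein, 10 uM ATP, Tris pH 7.4 with Mg2+, K+ and DTT, 37°C for 30 min. Detection: Transcreener HTRF after 30 min at room temperature.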
CCT chaperon mod = High-Throughput Screening for Modulators of Cytosolic Chaperonin Activity | purified chaperonin ATPase assay, HTRF ADP detection, 30 min | activity change, % (test concentration not listed), hits read low | 360,000 compounds, 0.3% hits; in the data active = activity change below about -30%; note: % is set by controls: 0 for no effect and ±100 for the full control effect
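ATPase activity: ADP formed was measured by HTRF Transcreener (665/615 nm ratio) after 30 min at 37 deg C with 10 uM ATP. Compounds screened at one 76 uM concentration against 40 or 20 nM TRiC in Tris pH 7.4/KCl/MgCl2/DTT buffer.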
* marks the source's active call; other numbers are inactive results; ? = inconclusive; nt = no result given; [ ] = another dose, or the depositor's remark. Only some compounds are listed: those with a hit (about 2.2% of all), similar ones and a draw of the others. Unless noted, calls come from the whole dose curve; as a rule, active = well fitted curve in the direction sought with a large enough effect; inconclusive = small, poorly fitted or top-dose-only effect, or another doubt; inactive = no such curve, though single readings can be large; an effect the other way counts as inactive or inconclusive.

SMILES	GLP1R cytotox	uPA surface inh	GLP-1R agonist	GLP1R inv ag	Mm-Cpn inhibitor	CCT chaperon mod
COc1ccc(N(C(=O)/C=C\C(=O)Nc2ccc(Cl)cc2)C(C(=O)NCc2ccco2)c2ccc(C)cc2)cc1 (stereo not drawn)	-5%	nt	nt	?	nt	nt
COc1ccc(-c2cc(C)no2)cc1S(=O)(=O)N1CCCN(Cc2ccc(F)cc2)C1	4%	-15%	-1%	7.1µM*	-2%	-24
O=C(CCc1ccccc1)NC1(Cc2ccccc2)CCN(CCc2cccs2)C1=O (stereo not drawn)	12%	1%	19%	10µM*	-1%	-1
COc1ccc2[nH]c(C(=O)Nc3ncc(C)cc3Br)cc2c1	28%	-2%	8%	11%	-1%	0
COc1ccc(CNC(=O)c2ccc(CSc3nc4ccncc4n3Cc3ccccc3F)cc2)cc1	14%	nt	nt	?	nt	nt
Cc1ccc(NC(=O)CSc2ccccc2)cc1S(=O)(=O)N1CCCCC1	-6%	2%	0%	7.9µM*	-2%	-1
COc1cccc(CN(C)C(=O)c2cccnc2SC)c1OC	0%	-8%	-7%	10%	2%	-3
Cc1ccc(S(=O)(=O)N(C)Cc2nc(-c3ccccc3)oc2C)cc1	0%	nt	nt	?	nt	nt
CCCn1c(O)c(N=NC(=O)CNC(=O)/C=C/c2ccc(OC)cc2)c2ccccc21	-13%	3%	-2%	-26%	2%	0
Cc1noc(/C=C/c2ccccc2F)c1S(=O)(=O)N1CCC(C(=O)NCc2ccco2)CC1	1%	nt	nt	13%	nt	nt
CCCN(CCC)CC(O)CN(c1ccccc1)S(=O)(=O)c1ccc(C)cc1 (stereo not drawn)	-24%	-2%	0%	?	0%	1
CCC(=O)N1CCN(c2ccccc2NC(=O)COc2ccc(C(C)C)cc2)CC1	-9%	15%	15%	10µM*	-2%	-4
CC/C(=N\NC(=O)c1nnn(-c2nonc2N)c1CN(C)c1ccccc1)c1ccccc1	6%	-12%	-1%	18%	1%	-67*
CCC(C)(C)C1CCC2(CC1)NC(=O)N(CC(=O)N(C)CCOc1ccc(Cl)cc1)C2=O (stereo not drawn)	9%	-22%	-3%	-11%	-3%	-3
Cc1ccc(-c2ccc(=O)n(CC(=O)Nc3ccc(C(C)C)cc3)n2)cc1	-5%	nt	nt	-16%	nt	nt
COc1ccc(N(Cc2ccccc2)C(=O)c2nc(SC)ncc2Cl)cc1	4%	nt	nt	11µM*	nt	nt
NC(=S)N/N=C/c1ccc2ccccc2c1	3.2µM*	-9%	-1%	5.6µM*	4%	1
CC1CCN(C(c2cccs2)c2nnnn2Cc2ccccc2)CC1 (stereo not drawn)	0%	4%	-4%	10µM*	-3%	-1
COc1ccc(C2CC(c3ccccc3)=NN2C(=S)Nc2ccccc2)cc1 (stereo not drawn)	0%[0.307 µM]	10%	-19%	5%[0.307 µM]	50µM*	-9
O=C(NCC1(c2ccccc2)CCCC1)c1ccc(Br)o1	-6%	1%	4%	?	2%	4
COc1ccc(-c2cc3ccccc3n2CC(O)CNCCO)cc1 (stereo not drawn)	-12%	1%	-6%	2.8µM*	-2%	-1
Cc1ccc(S(=O)(=O)N2CCCCC2CCNC(=O)C(=O)NCCc2ccco2)cc1 (stereo not drawn)	?	1µM*	11%	?	1%	1
CCCCN1C(=O)C(O)(CC(=O)c2ccco2)c2cc(Br)ccc21 (stereo not drawn)	12%	?	18%	?	0%	0
COc1ccnc(Oc2ccc(F)cc2)c1C(=O)N/C=N/OCc1c(Cl)cccc1Cl	4%	-10%	7%	10µM*	-1%	2
c1ccc(-n2ncc3c(NC4CCCC4)ncnc32)cc1	-19%	nt	nt	?	nt	nt
